For 13 molecules, outcome and AC50 results are on record in PubChem BioAssay (EPA / NIEHS).

Records with an inconclusive call do not appear. Activity calls are given as the source filed them. Rule for the calls, unless noted: active = hit-call score of the fitted dose curve at least 0.9, where 1 is the maximum; inconclusive = response in the unintended direction; inactive = score below 0.9.

A word on the AC50: it is the concentration giving half of the maximal activity seen.

Assay [1] can be described thus: Tanguay_ZF_120hpf_JAW_legacy: (Legacy) Oregon State University Tanguay Lab 120 Hour Post-fertilization zebrafish Assay for Jaw Malformation (AID 2283638). In a few lines: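 Dechorionated Tropical 5D wild-type zebrafish embryos, one per well, exposed statically from 6 hpf to 120 hpf at 28C in 0.64% DMSO. Jaw malformation was scored by brightfield microscopy as present or absent. It was not scored in dead embryos.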

The nature of assay [2]: Tanguay_ZF_120hpf_OTIC_legacy: (Legacy) Oregon State University Tanguay Lab 120 Hour Post-fertilization zebrafish Assay for Otic Vesicle Malformation (AID 2283639). In a few lines: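 Otic vesicle malformation is read as a yes/no morphology call at 120 hpf. Exposure is static at 28C with 0.64% (vol/vol) DMSO; embryos that die are excluded from non-mortality endpoints.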
Assay [3] in a line: Tanguay_ZF_120hpf_SOMI_legacy: (Legacy) Oregon State University Tanguay Lab 120 Hour Post-fertilization zebrafish Assay for Somite Malformation (AID 2283647). In a few lines: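 Dechorionated Tropical 5D wild-type zebrafish embryos, one per well from 6 hpf, statically exposed at 28C to 120 hpf in 0.64% DMSO; somite malformation scored present/absent by brightfield; trimethyltin 5 uM positive control; dead embryos not scored.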

Assay [4] is described as follows: Tanguay_ZF_120hpf_CFIN_legacy: (Legacy) Oregon State University Tanguay Lab 120 Hour Post-fertilization zebrafish Assay for Caudal Fin Malformation (AID 2283649). In a few lines:
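Dechorionated Tropical 5D wild-type embryos, one per well from 6 hpf, static exposure to 120 hpf at 28C in 0.64% DMSO. Caudal fin malformation scored by brightfield as present/absent; not scored in dead embryos.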

Assay [5] is described as follows: Tanguay_ZF_120hpf_PIG_legacy: (Legacy) Oregon State University Tanguay Lab 120 Hour Post-fertilization zebrafish Assay for Pigmentation Malformation (AID 2283650). In a few lines: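 Dechorionated Tropical 5D wild-type embryos, one per well from 6 hpf, statically exposed at 28C in the dark until 120 hpf, 0.64% DMSO final. Pigmentation scored present/absent by brightfield microscopy; dead embryos not scored; fitted versus DMSO.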

A short description of assay [6]: Tanguay_ZF_120hpf_CIRC_legacy: (Legacy) Oregon State University Tanguay Lab 120 Hour Post-fertilization zebrafish Assay for Circulatory Malformation (AID 2283651). In a few lines:
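Using wild-type Tropical 5D zebrafish, we exposed dechorionated embryos from 6 to 120 hpf in embryo medium with 0.64% DMSO. Circulatory defects were scored as present or absent; 5uM trimethyltin chloride served as positive control.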

The nature of assay [7]: Tanguay_ZF_120hpf_SWIM_legacy: (Legacy) Oregon State University Tanguay Lab 120 Hour Post-fertilization zebrafish Assay for Swim Bladder Malformation (AID 2283654).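 Note: swim bladder malformation in each larva scored yes or no under brightfield.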 In a few lines: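 Dechorionated wild-type Tropical 5D zebrafish embryos, one per well from 6 hpf, were statically exposed at 28C until 120 hpf in 0.64% DMSO. Swim bladder malformation scored as present/absent by brightfield microscopy; not scored in dead larvae.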

Assay [8] is described as follows: Tanguay_ZF_120hpf_TRUN_legacy: (Legacy) Oregon State University Tanguay Lab 120 Hour Post-fertilization zebrafish Assay for Truncated Body (AID 2283655). In a few lines: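 Dechorionated Tropical 5D wild-type embryos placed singly from 6 hpf and statically exposed to 120 hpf at 28C, final DMSO 0.64%. Truncated body scored as present/absent by brightfield; not scored in dead embryos.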

A short description of assay [9]: Tanguay_ZF_120hpf_NC_legacy: (Legacy) Oregon State University Tanguay Lab 120 Hour Post-fertilization zebrafish Assay for Notochord and Tail Malformation (AID 2283656). In a few lines: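 Dechorionated 5D zebrafish, 1/well from 6 hpf; static exposure to 120 hpf, 28C, sealed, dark; final DMSO 0.64% v/v. NC scored binary (present/absent); dead embryos not scored. Fit vs DMSO baseline, gain direction.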

A short description of assay [10]: Tanguay_ZF_120hpf_TR_legacy: (Legacy) Oregon State University Tanguay Lab 120 Hour Post-fertilization zebrafish Assay for Touch Response (AID 2283667). In a few lines:
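Tropical 5D wild-type zebrafish embryos statically exposed to 120 hpf at 28°C, sealed and dark-covered, 0.64% DMSO final; touch response scored as present/absent by brightfield microscopy at 120 hpf. Trimethyltin chloride 5 uM positive control; dead embryos not scored.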

Assay [11] is described as follows: STM_H9_OrnithineISnorm_perc: Stemina devTOX quickPredict H9 human embryonic stem cell (hESC)-based Assay for Ornithine (ORN) Metabolite Biomarker, Normalized (AID 2283712; active = hit-call score of the fitted dose curve at least 0.9, where 1 is the maximum; inactive = score below 0.9;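 note: ornithine released into spent medium during last day measured by mass spectrometry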). In a few lines: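 Cells: undifferentiated H9 hESC. Dosing: 72 h, media replaced every 24 h. Sample: final 24-h conditioned media, 40% acetonitrile. Read: UPLC-HRMS ornithine area vs 13C standard, % DMSO control.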

The nature of assay [12]: Tanguay_ZF_120hpf_PFIN_legacy: (Legacy) Oregon State University Tanguay Lab 120 Hour Post-fertilization zebrafish Assay for Pectoral Fin Malformation (AID 2283648).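 Note: each larva judged yes or no for fin defect by brightfield with dead larvae skipped.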 In a few lines: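 Dechorionated Tropical 5D wild-type zebrafish embryos, one per well, statically exposed from 6 to 120 hpf at 28C with 0.64% DMSO final. Pectoral fin malformation scored present/absent by brightfield at 120 hpf; not scored in dead embryos.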

Assay [13] can be described thus: CCTE_Padilla_ZF_144hpf_TERATOSCORE: (Legacy) CCTE's 144 Hour Post-fertilization zebrafish Assay Teratoscore, Padilla Lab (AID 2283679; active = hit-call score of the fitted dose curve at least 0.9, where 1 is the maximum; inactive = score below 0.9;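 note: zebrafish embryos with chorions exposed by immersion from 6-8 hpf to 5 dpf with daily renewal; teratogenicity score from eye scoring of death hatching and malformations at 144 hpf; higher score means more developmental defects relative to DMSO baseline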). In a few lines:
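Larvae scored by eye at 144 hpf for death, hatching and malformations after a day in clean Hanks'. Before that, daily-renewed exposure at 80 uM (0.4% DMSO, 26C) from roughly 6-8 hpf through 5 dpf, 4 embryos per chemical.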

Assay [14] has as its system Thyroperoxidase (TPO), gene 54314. Description: CCTE_Simmons_AUR_rTPO: CCTE's Amplex UltraRed Assay for Thyroperoxidase (TPO) Inhibition, Simmons Lab (AID 2283662).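 For AC50: potency for loss of signal meaning inhibition of peroxidase activity.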 In a few lines: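 Rat thyroid microsomes (5 ug protein) were incubated with test compound (8 concentrations, 5 nM–87.5 uM final, 0.5% DMSO), 25 uM Amplex UltraRed and 300 uM H2O2 in 200 mM phosphate buffer for 30 min at 37C in the dark; fluorescence read at 544/590 nm.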

Assay [15] in a line: CCTE_Simmons_CellTiterGLO_HEK293T: Viability Assessment in CCTE's Assays for Thyroperoxidase (TPO) Inhibition, Simmons Lab (AID 2283665).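 For AC50: cells exposed to compound for 24 h before readout; actives reduce ATP signal below DMSO vehicle meaning cytotoxicity.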 In a few lines:
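Cytotoxicity counter-screen: human HEK293T cells in low-serum (1% FBS) medium receive test chemical, 5 nM to 87.5 uM final, for 24 h; ATP is quantified by luciferase luminescence.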
For orientation: In ATP-based viability assays light output follows the ATP content of the culture.

Read-out in assay [16]: kallikrein-3 (KLK3), KLK3 (gene 354)
Description: LTEA_HepaRG_KLK3: Life Technologies and Expression Analysis (LTEA) Assay for kallikrein-3 (KLK3) using HepaRG (AID 2283652; active = hit-call score of the fitted dose curve at least 0.9, where 1 is the maximum; inactive = score below 0.9). The note with it: mRNA level, 48 h; actives raise or lower the signal. In a few lines: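 Differentiated human HepaRG cells in serum-free induction medium exposed 48 h in duplicate, eight-point half-log series from 100 uM in 0.5% DMSO. KLK3 mRNA by qRT-PCR, normalised to ACTB, GAPDH, POLR2A; bidirectional fit versus DMSO.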

Read-out in assay [17]: solute carrier (SLC22A6), SLC22A6 (gene 9356)
The assay can be described thus: LTEA_HepaRG_SLC22A6: Life Technologies and Expression Analysis (LTEA) Assay for solute carrier (SLC22A6) using HepaRG (AID 2283653; active = hit-call score of the fitted dose curve at least 0.9, where 1 is the maximum; inactive = score below 0.9). As to conditions: mRNA level, 48 h; actives raise or lower the signal. In a few lines: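 Differentiated HepaRG cells exposed 48 h in serum-free induction medium to 8 half-log concentrations, top 100 uM, in 0.5% DMSO; SLC22A6 mRNA by Fluidigm qRT-PCR normalized to ACTB, GAPDH, POLR2A, fitted bidirectionally versus DMSO.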

Read-out in assay [18]: solute carrier (SLC10A1), SLC10A1 (gene 6554)
Description: LTEA_HepaRG_SLC10A1: Life Technologies and Expression Analysis (LTEA) Assay for solute carrier (SLC10A1) using HepaRG (AID 2283657; active = hit-call score of the fitted dose curve at least 0.9, where 1 is the maximum; inactive = score below 0.9). As to conditions: mRNA level, 48 h; actives raise or lower the signal. In a few lines:
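HepaRG cells (single lot) exposed 48 h in serum-free induction medium, 8-point half-log series from 100 uM top in 0.5% DMSO, duplicate. SLC10A1 mRNA by qRT-PCR normalised to ACTB, GAPDH, POLR2A; bidirectional fit versus DMSO.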

Read-out in assay [19]: matrix metalloproteinase-1 (MMP1), MMP1 (gene 4312)
The assay can be described thus: LTEA_HepaRG_MMP1: Life Technologies and Expression Analysis (LTEA) Assay for matrix metalloproteinase-1 (MMP1) using HepaRG (AID 2283658; active = hit-call score of the fitted dose curve at least 0.9, where 1 is the maximum; inactive = score below 0.9). As to conditions: mRNA level, 48 h; actives raise or lower the signal. In a few lines: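 Differentiated human HepaRG cells, 48 h post-plating in serum-free induction medium, were exposed 48 h to eight half-log concentrations topping at 100 uM in 0.5% DMSO, duplicate. MMP1 mRNA measured by Fluidigm TaqMan qRT-PCR, normalized to ACTB, GAPDH, POLR2A; bidirectional fits versus DMSO.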

Read-out in assay [20]: Cytochrome P450 (CYP24A1_1), CYP24A1 (gene 1591)
The assay can be described thus: LTEA_HepaRG_CYP24A1_1: Life Technologies and Expression Analysis (LTEA) Assay for Cytochrome P450 (CYP24A1_1) using HepaRG (AID 2283671; active = hit-call score of the fitted dose curve at least 0.9, where 1 is the maximum; inactive = score below 0.9). As to conditions: mRNA level, 48 h; actives raise or lower the signal. In a few lines:
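Differentiated human HepaRG cells in serum-free induction medium, exposed 48 h in duplicate to eight half-log concentrations from 100 uM top, 0.5% DMSO. Transcript measured by TaqMan qRT-PCR, normalised to ACTB, GAPDH, POLR2A; bidirectional fitting versus DMSO.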

Take `COCCOCCO`: the call in assay [1], in assay [2], in assay [3], in assay [4], in assay [5] and in assay [6] was inactive. For the same molecule, the result in [7], in assay [8], in assay [9], in assay [10] and in assay [11] was inactive.

For `CCCCN(CCCC)SN(C)C(=O)Oc1cccc2c1OC(C)(C)C2`, the molecule was classed as inactive in [1], in assay [2], in assay [3], in assay [12], in assay [4] and in assay [5]. Besides, the molecule was classed as inactive in assay [6], in assay [7], in [8], in [9] and in [10]. Moreover, the AC50 in assay [13] is 6.04 µM (active).

As for `CC(Cc1ccc(OCC(=O)O)cc1)NCC(O)c1csc(C(F)(F)F)n1` (centres undefined), the result in [1], in assay [2], in assay [3], in assay [12], in assay [4] and in assay [5] was inactive. Further, the result in assay [6], in assay [7], in assay [8], in assay [9] and in assay [10] was inactive.

For `CCC1(c2ccccc2)C(=O)N=C(O)NC1=O` (centres undefined), the molecule was called inactive in assay [1], in [2], in [3], in assay [12], in assay [4] and in assay [5]. Besides, the molecule was called inactive in [6], in [7], in assay [8], in assay [9], in assay [14] and in [15]. Further, the outcome in assay [10] was inactive. The AC50 in [11] is 0.0967 µM (active).

As to `CCCCCCCc1ccc(O)cc1`, the outcome in assay [1], in [3], in assay [12], in [5], in assay [6] and in [7] was inactive. In addition, the molecule was classed as inactive in assay [8], in assay [9] and in assay [10]. Moreover, the AC50 in [14] is 10.2 µM (active); in [15] it was 10.1 µM (active); in assay [13] it was 6.11 µM (active).

Consider `Cc1ccc(O)cc1C`, for which the result in [1], in [3], in assay [12], in [4], in assay [5] and in assay [6] was inactive. The call in assay [7], in assay [8], in [9] and in assay [10] was inactive.

Regarding `Cc1ccc([N+](=O)[O-])cc1C`, the outcome in assay [1], in assay [2], in assay [12], in assay [5], in [6] and in [8] was inactive. Also, the molecule was called inactive in assay [9].

As for `O=c1ssc(Cl)c1Cl`, the AC50 in [14] was 24.5 µM (active); in [15], 53.8 µM (active).

Turning to `c1nc[nH]n1`, the molecule was called inactive in assay [2], in assay [3], in assay [4], in assay [5], in [6] and in [9]. The outcome in [10] was inactive.

`ClC1=C(Cl)C2(Cl)C3C(Cl)C(Cl)CC3C1(Cl)C2(Cl)Cl` (centres undefined): the result in assay [1], in assay [2], in assay [3], in assay [4], in assay [5] and in assay [7] was inactive. The molecule was classed as inactive in assay [10]. Besides, the AC50 in assay [13] was 9.16 µM (active).

Consider `CC(C)(C)OOC(C)(C)C`, for which the result in [1], in [3], in [12], in [4], in assay [5] and in [6] was inactive. The molecule was called inactive in assay [16], in assay [17], in [7], in assay [8], in assay [9] and in assay [18]. For the same molecule, the outcome in [19] and in [20] was inactive.

Consider `CCCCc1ccc(O)cc1`, for which the AC50 in assay [14] is 0.51 µM (active); in [15], 53.6 µM (active).

Turning to `CCOc1ccc(C(C)(C)COCc2cccc(Oc3ccccc3)c2)cc1`, the outcome in assay [1], in [3], in assay [12], in assay [4], in assay [5] and in [6] was inactive. Also, the result in [7], in [8] and in assay [9] was inactive.
